Data published in PubChem BioAssay (NCATS).
Results filed as inconclusive are left out. Activity calls are given as the source filed them. The call rests on the fitted dose curve; in most records, active means well fitted curve in the direction sought with a large enough effect; inconclusive means small, poorly fitted or top-dose-only effect, or another doubt; inactive means no such curve, though single readings can be large; an effect the other way counts as inactive or inconclusive.

Columns and labels:
CRL-7250 = normal cell line; assay: Cytotoxic Profiling of Annotated Libraries Using Quantitative High-Throughput Screening (AID 1296008); conditions: Five cell lines viability, CellTiter-Glo ATP luminescence, 48-72 h; max response: stronger effect = lower value; further: nearly all actives have a fitted effect of over 60% in size; on max response: on the % scale 0 is the no-effect control and ±100 the full control effect
Outline: (§1)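 Cells exposed to compounds for 48 or 72 hr at 37 degrees Celsius. Viability read as ATP-coupled luminescence with CellTiter-Glo after 10 min at room temperature.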

HEK293 = assay: as above; conditions: Five cell lines viability, CellTiter-Glo ATP luminescence, 48-72 h; max response: stronger effect = lower value
Outline: as §1

HaCat = assay: as above; conditions: Five cell lines viability, CellTiter-Glo ATP luminescence, 48-72 h; max response: stronger effect = lower value
Outline: as §1

KB-3-1 = assay: as above; conditions: Five cell lines viability, CellTiter-Glo ATP luminescence, 48-72 h; max response: stronger effect = lower value
Outline: as §1

NIH3T3 [1] = assay: as above; conditions: Five cell lines viability, CellTiter-Glo ATP luminescence, 48-72 h; max response: stronger effect = lower value
Outline: as §1

NIH3T3 [2] = assay: qHTS assay to identify novel small-molecules to repurpose for Merkel cell carcinoma treatment (AID 1296009); conditions: MCC and control cell lines, CellTiter-Glo viability, 72 h; at 44.8 µM (top of the series) unless noted; further: nearly all actives have a fitted effect of over 60% in size
Outline: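 CellTiter-Glo luminescence after 72 hr compound exposure at 37 degree celsius gave cell viability. Libraries NPC and MIPE were run as 8- and 11-point dose responses; RLUs normalized to DMSO (negative) and no-cell (cytotoxicity) controls.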

C33A = assay: Primary qHTS to identify gynecologic anti-cancer compounds using libraries of approved drugs and bioactive compounds (AID 1345084); conditions: Gynecologic cancer cell panel viability, ATPlite luminescence, 48 h; series mostly up to 57.5 µM; further: on the % scale 0 is the no-effect control and ±100 the full control effect; nearly all actives have a fitted effect of over 55% in size
Outline: (§2)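 48 h compound exposure at 37 C, 5% CO2; five-point qHTS. ATPlite luminescence readout of cell ATP.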

CAOV3 = assay: as above; conditions: Gynecologic cancer cell panel viability, ATPlite luminescence, 48 h; series mostly up to 57.5 µM
Outline: as §2

CASKI = assay: as above; conditions: Gynecologic cancer cell panel viability, ATPlite luminescence, 48 h; series mostly up to 57.5 µM
Outline: as §2

Es-2 = assay: as above; conditions: Gynecologic cancer cell panel viability, ATPlite luminescence, 48 h; series mostly up to 57.5 µM
Outline: as §2

HeLa = assay: as above; conditions: Gynecologic cancer cell panel viability, ATPlite luminescence, 48 h; series mostly up to 57.5 µM
Outline: as §2

Hek293T = assay: as above; conditions: Gynecologic cancer cell panel viability, ATPlite luminescence, 48 h, control line for the selectivity index; series mostly up to 57.5 µM
Outline: as §2

JEG-3 = assay: as above; conditions: Gynecologic cancer cell panel viability, ATPlite luminescence, 48 h; series mostly up to 57.5 µM
Outline: as §2

OV90 = assay: as above; conditions: Gynecologic cancer cell panel viability, ATPlite luminescence, 48 h; series mostly up to 57.5 µM
Outline: as §2

CC(C(=O)Nc1cc(C#N)ccc1CCCC(=O)O)c1ccc(F)c2ccccc12 (stereo not drawn)
inactive: max response (CRL-7250) -4.54% | max response (HEK293) -6.85% | max response (HaCat) -4.32% | max response (KB-3-1) 5.51% | outcome (NIH3T3 [1]) | outcome (NIH3T3 [2]) | Potency (C33A) | Potency (CAOV3) | outcome (CASKI) | Potency (Es-2) | Potency (HeLa) | Potency (Hek293T) | Potency (JEG-3) | Potency (OV90)

COc1ccc(CCC(=O)O)c(O[C@@H]2O[C@H](CO)[C@@H](O)[C@H](O)[C@H]2O)c1
inactive: outcome (CRL-7250) | max response (HEK293) -2.75% | max response (HaCat) 3.93% | max response (KB-3-1) -5.8% | outcome (NIH3T3 [1]) | outcome (NIH3T3 [2]) | Potency (C33A) | Potency (CAOV3) | outcome (CASKI) | Potency (Es-2) | Potency (HeLa) | Potency (Hek293T) | Potency (JEG-3) | Potency (OV90)

Cc1c(O)cc2c(c1O)COC1(O)CCCOC21 (stereo not drawn)
inactive: max response (CRL-7250) -4.56% | max response (HEK293) -1.54% | max response (HaCat) -19.1% | outcome (KB-3-1) | outcome (NIH3T3 [1]) | outcome (NIH3T3 [2]) | Potency (C33A) | Potency (CAOV3) | outcome (CASKI) | Potency (Es-2) | Potency (HeLa) | Potency (Hek293T) | Potency (JEG-3) | Potency (OV90)

CC(C)(CC(=O)N1CCCC1)NCC(=O)N1C[C@@H](F)C[C@H]1C#N
inactive: max response (CRL-7250) -2.43% | max response (HEK293) -0.937% | max response (HaCat) -28% | max response (KB-3-1) 1.01% | outcome (NIH3T3 [1]) | outcome (NIH3T3 [2]) | Potency (C33A) | Potency (CAOV3) | outcome (CASKI) | Potency (Es-2) | Potency (HeLa) | Potency (Hek293T) | Potency (JEG-3) | Potency (OV90)

O=C(C[C@@H]1C(C(=O)O)=CO[C@@H](O[C@@H]2O[C@H](CO)[C@@H](O)[C@H](O)[C@H]2O)/C1=C\CO)OCCc1ccc(O)cc1
inactive: max response (CRL-7250) 1.31% | max response (HEK293) 1.44% | max response (HaCat) -0.66% | outcome (KB-3-1) | outcome (NIH3T3 [1]) | outcome (NIH3T3 [2]) inactive [at 17.4 µM] | Potency (C33A) | Potency (CAOV3) | outcome (CASKI) | Potency (Es-2) | Potency (HeLa) | Potency (Hek293T) | Potency (JEG-3) | Potency (OV90)

CC(C)CC[C@@H](O)[C@](C)(O)[C@H]1CC[C@@]2(O)C3=CC(=O)[C@@H]4C[C@@H](O)[C@@H](O)C[C@]4(C)[C@H]3CC[C@]12C
inactive: max response (CRL-7250) -1.43% | max response (HEK293) 3.83% | max response (HaCat) 4.07% | outcome (KB-3-1) | outcome (NIH3T3 [1]) | outcome (NIH3T3 [2]) | Potency (C33A) | Potency (CAOV3) | outcome (CASKI) | Potency (Es-2) | Potency (HeLa) | Potency (Hek293T) | Potency (JEG-3) | Potency (OV90)

C=CCC1=C[C@]2(OC)[C@H](C)[C@@H](c3ccc(OC)c(OC)c3)O[C@]2(OC)CC1=O
inactive: max response (CRL-7250) 4.13% | max response (HEK293) -10.4% | max response (HaCat) -0.368% | outcome (KB-3-1) | outcome (NIH3T3 [1]) | outcome (NIH3T3 [2]) | Potency (C33A) | Potency (CAOV3) | outcome (CASKI) | Potency (Es-2) | Potency (HeLa) | Potency (Hek293T) | Potency (JEG-3) | Potency (OV90)

COc1ccc(O[C@@H]2O[C@H](CO)[C@@H](O)[C@H](O)[C@H]2O)cc1OC
inactive: outcome (CRL-7250) | max response (HEK293) 3.27% | max response (HaCat) -16.7% | outcome (KB-3-1) | outcome (NIH3T3 [1]) | outcome (NIH3T3 [2]) | Potency (C33A) | Potency (CAOV3) | outcome (CASKI) | Potency (Es-2) | Potency (HeLa) | Potency (Hek293T) | Potency (JEG-3) | Potency (OV90)

CC1=C2C3OC(=O)C(C)C3(O)CCC2(C)CCC1 (stereo not drawn)
inactive: max response (CRL-7250) 4.24% | max response (HEK293) 2.89% | max response (HaCat) 0.93% | max response (KB-3-1) 2.02% | outcome (NIH3T3 [1]) | outcome (NIH3T3 [2]) | Potency (C33A) | Potency (CAOV3) | outcome (CASKI) | Potency (Es-2) | Potency (HeLa) | Potency (Hek293T) | Potency (JEG-3) | Potency (OV90)

CC1OC(O[C@@H]2[C@@H](O)[C@H](OC(=O)[C@]34CCC(C)(C)C[C@H]3C3=CCC5[C@@]6(C)CC[C@H](O[C@@H]7O[C@H](C(=O)O)[C@@H](O)[C@H](O[C@@H]8OC[C@@H](O)[C@H](O)[C@H]8O)[C@H]7O[C@@H]7O[C@H](CO)[C@H](O)[C@H](O)[C@H]7O)[C@@](C)(C=O)C6CC[C@@]5(C)[C@]3(C)C[C@H]4O)O[C@H](C)[C@@H]2OC2OC(C)C(OC3OCC(O)C(O)C3O)C(O)C2O)C(O)C(O)C1O (stereo partly drawn)
inactive: max response (CRL-7250) 4.06% | max response (HEK293) -14.3% | max response (HaCat) -4.11% | max response (KB-3-1) -3.93% | outcome (NIH3T3 [1]) | outcome (NIH3T3 [2]) inactive [at 9.27 µM] | activity change, negative = cytotoxicity (C33A) 2.48% [at 6.55 µM] | activity change, negative = cytotoxicity (CAOV3) 7.91% [at 6.55 µM] | activity change, negative = cytotoxicity (CASKI) 19.4% [at 6.55 µM] | activity change, negative = cytotoxicity (Es-2) -0.176% [at 6.55 µM] | activity change, negative = cytotoxicity (HeLa) 18.4% [at 6.55 µM] | activity change, negative = cytotoxicity (Hek293T) 1.68% [at 6.55 µM] | activity change, negative = cytotoxicity (JEG-3) 0.0438% [at 6.55 µM] | activity change, negative = cytotoxicity (OV90) 6.42% [at 6.55 µM]

COc1cc(C[C@@]2(O)CO[C@@H](c3ccc(O[C@@H]4O[C@H](CO)[C@@H](O)[C@H](O)[C@H]4O)c(OC)c3)[C@H]2CO)ccc1O
inactive: max response (CRL-7250) -6.96% | max response (HEK293) 0.509% | max response (HaCat) -8.64% | max response (KB-3-1) 1.94% | outcome (NIH3T3 [1]) | outcome (NIH3T3 [2]) inactive [at 17.4 µM] | Potency (C33A) | Potency (CAOV3) | outcome (CASKI) | Potency (Es-2) | Potency (HeLa) | Potency (Hek293T) | Potency (JEG-3) | Potency (OV90)

C/C=C(\C)C(=O)OC[C@H]1O[C@@H](O[C@H]2[C@@H](O[C@H]3O[C@H](COC(=O)/C(C)=C/C)[C@@H](O)[C@H](O)[C@H]3O[C@@H]3O[C@H](CO)[C@@H](O)[C@H](OC(=O)/C(C)=C/C)[C@H]3O)O[C@H](COC(=O)/C(C)=C/C)[C@@H](O)[C@@H]2O)[C@H](O)[C@@H](O)[C@@H]1O
inactive: max response (CRL-7250) -2.42% | max response (HEK293) -5.26% | max response (HaCat) 2.69% | outcome (KB-3-1) | outcome (NIH3T3 [1]) | outcome (NIH3T3 [2]) inactive [at 9.27 µM] | activity change, negative = cytotoxicity (C33A) 12.3% [at 11.6 µM] | activity change, negative = cytotoxicity (CAOV3) 5.53% [at 11.6 µM] | activity change, negative = cytotoxicity (CASKI) -1.71% [at 11.6 µM] | activity change, negative = cytotoxicity (Es-2) 4.24% [at 11.6 µM] | activity change, negative = cytotoxicity (HeLa) -5.55% [at 11.6 µM] | activity change, negative = cytotoxicity (Hek293T) 8.78% [at 11.6 µM] | activity change, negative = cytotoxicity (JEG-3) 2.17% [at 11.6 µM] | activity change, negative = cytotoxicity (OV90) -2.51% [at 11.6 µM]
